Laboratory results from PubChem BioAssay AID651610 (Broad Institute, 2012).
The campaign covered roughly 360,000 compounds. About 3,900 (1.1%) were called active. For the sample, actives were picked, then their nearest neighbours and some compounds at random. Values without a mark were called inactive.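 How the source made its calls: active means mean replicate inhibition score of at least 50 and every replicate individually at or above 50; inconclusive means only one of the two criteria met; inactive means mean below 50 and not all replicates reaching 50.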

Assay: blockers of JRFL envelope-mediated fusion – HeLa-JRFL effector, CEM21 target cells, luciferase, primary screen (AID 651610);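 further: 0% = plate neutral controls and 100% = maraviroc near 300 nM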
Details: HeLa-JRFL Env/CEM21 cell fusion, stronger effect = higher value; at 16.7 µM unless noted

Row | SMILES | inhibition
1 | COc1ccc(NC(=O)N(C)C[C@@H]2Oc3ccc(NC(=O)CCN4CCOCC4)cc3C(=O)N([C@@H](C)CO)C[C@H]2C)cc1 | -19.9%
2 | Cc1nn(Cc2ccc(F)cc2)c(C)c1NC(=O)c1cccnc1Cl | 0.276% [at 12.3 µM]
3 | COCC(=O)N1C[C@@H](C)[C@H](OC)CN(C)C(=O)c2ccc(NC(=O)c3ccc(F)cc3)cc2OC[C@H]1C | 19.1%
4 | C[C@@H]1CN([C@@H](C)CO)C(=O)c2cc(-c3cncnc3)cnc2O[C@@H]1CN(C)Cc1ccncc1 | 1.5%
5 | [N-]=[N+]=Nc1ccccc1C[C@@]1(C(=O)NCc2ccccc2)N=C(c2ccc(OCCCO)cc2)O[C@@H]1c1ccccc1 | 42.5%
6 | Nc1nc2n(n1)C(c1ccco1)CC(c1ccc(Cl)c(Cl)c1)N2 (stereo not drawn) | -24.3% [at 12.3 µM]
7 | CNC[C@H]1Oc2ncc(-c3ccccc3F)cc2C(=O)N([C@H](C)CO)C[C@H]1C | 10.5%
8 | N#Cc1ccccc1-n1c(N)c(C(=O)N2CCCC2)sc1=S | 59.1% [at 12.3 µM] (active)
9 | CN(C(=O)CC(NC(=O)c1ccccc1)(c1ccccc1)c1ccccc1)c1ccccc1 | 68.6% [at 12.3 µM] (active)
10 | Cc1cccc(NC(=O)c2nc[nH]c2C(=O)NCC(=O)OCc2ccccc2)c1 | 55.2% [at 12.3 µM] (active)
11 | CSCCC(NS(=O)(=O)c1ccc2c(c1)oc(=O)n2C)C(=O)NC1CCCc2ccccc21 (stereo not drawn) | 87% [at 12.3 µM] (active)
12 | C[C@@H]1CN([C@@H](C)CO)C(=O)c2cc(NC(=O)C3CCCCC3)ccc2O[C@@H](C)CCCCO[C@@H]1CN(C)Cc1ccc(C(=O)O)cc1 | 10.8%
13 | CNC(=O)C[C@@H]1CC[C@H]2[C@H](COc3ccc(NC(=O)c4cccc(OC)c4)cc3C(=O)N2C)O1 | -18.7%
14 | CCn1c(=S)[nH]c2sc3c(c2c1=O)CCCCC3 | -33.7% [at 12.3 µM]
15 | O=c1c2c3c(sc2n(CCN2CCCC2)c(=O)n1Cc1ccccc1)CCCCC3 | 46.8% [at 12.3 µM]
16 | Cc1ccc(-n2c(N)c(C(=O)N3CCOCC3)sc2=S)c(C)c1 | 24.4% [at 12.3 µM]
17 | Cc1ccccc1N1CCN(C(=O)c2cccnc2)CC1 | 6.64% [at 12.3 µM]
18 | CCCOc1cccc(C(=O)NCCCNC(=O)c2cccnc2)c1 | 11.1% [at 12.3 µM]
19 | CC(C)NC(=O)N(C)C[C@@H]1Oc2ccc(NC(=O)Cn3cnnn3)cc2CC(=O)N([C@H](C)CO)C[C@H]1C | 13.5%
20 | CC(NCc1ccccc1OC1CCCC1)c1ccccc1 (stereo not drawn) | 62.5% [at 12.3 µM] (active)
21 | CCCCCCSc1ccc([C@@H]2[C@@H]3C(=O)N(CC)C(=O)[C@@H]3[C@]3(C(=O)OC)CCCCN23)cc1OC | 73.2% [at 12.3 µM] (active)
22 | CC(C)CN(CC(C)C)CC(O)CN(c1ccccc1)S(=O)(=O)c1ccccc1[N+](=O)[O-] (stereo not drawn) | 65.4% [at 12.3 µM] (active)
23 | Cc1noc(C)c1S(=O)(=O)Nc1cc(C(F)(F)F)ccc1N1CCOCC1 | 22.4% [at 12.3 µM]

Row | SMILES | inhibition
24 | COc1ccc(NC(=O)Nc2ccc3c(c2)C(=O)N([C@@H](C)CO)C[C@H](C)[C@H](CN(C)S(=O)(=O)c2ccccc2)OCCCC[C@@H](C)O3)cc1 | -1.8%
25 | Cc1noc(C)c1S(=O)(=O)Nc1ccc2c(c1)C(=O)N([C@H](C)CO)C[C@@H](C)[C@@H](CN(C)C(=O)C1CCCCC1)OCCCC[C@@H](C)O2 | 2.09%
26 | COc1ccccc1CC1(C)C(=O)Nc2ccc(OC(F)(F)F)cc21 (stereo not drawn) | 5.2% [at 12.3 µM]
27 | C[C@@H]1CN([C@@H](C)CO)C(=O)c2cc(N(C)C)ccc2O[C@H]1CN(C)Cc1ccc(C(F)(F)F)cc1 | 14.9%
28 | CN(C)c1nc(-c2cccnc2)nc(-c2ccc(Cl)cc2)c1C#N | -27.7% [at 12.3 µM]
29 | CC1CN(Cc2nc3c(c(=O)n(C)c(=O)n3C)n2Cc2cccc(Cl)c2)CC(C)O1 (stereo not drawn) | 7.96% [at 12.3 µM]
30 | C[C@H](CO)N1C[C@H](C)[C@@H](CN(C)C(=O)C2CC2)Oc2cc(C#CC(C)(C)O)ccc2S1(=O)=O | -33.6%
31 | CC1CCN(C(=O)c2ccc3c(c2)NC(=O)CN3)CC1 | 1.27% [at 12.3 µM]
32 | CN1CCN(C(=O)C[C@H]2C[C@@H]3c4cc(NC(=O)Nc5ccc(C(F)(F)F)cc5)ccc4O[C@@H]3[C@H](CO)O2)CC1 | 7.48%
33 | Cc1ccc(Cc2c(-c3ccc(C)cc3)nc3c4ccccc4ccn23)cc1 | 14.4% [at 12.3 µM]
34 | Cc1ccc(S(=O)(=O)NCCC(=O)OCC(=O)N(C)c2ccccc2)cc1 | -4.53% [at 12.3 µM]
35 | Cc1ccc(S(=O)(=O)Nc2ccc3c(c2)C(=O)N([C@@H](C)CO)C[C@H](C)[C@@H](CN(C)C(=O)Cc2ccccc2)OCCCC[C@H](C)O3)cc1 | -8.35%
36 | COc1ccc(Nc2nc(NCc3ccco3)nc(N/N=C/c3ccccc3Cl)n2)cc1 | -11.9% [at 12.3 µM]
37 | COc1cccc(Nc2nc(N)c([N+](=O)[O-])c(NCc3ccco3)n2)c1 | 56.2% [at 12.3 µM] (active)
38 | C[C@@H]1CN([C@@H](C)CO)C(=O)c2cc(C#CC3CCCCC3)cnc2O[C@H]1CN(C)C(=O)Cc1ccccn1 | -1.78%
39 | C[C@@H]1CCCCO[C@@H](CN(C)C(=O)Nc2cccc3ccccc23)[C@H](C)CN([C@H](C)CO)C(=O)c2cc(NS(C)(=O)=O)ccc2O1 | -3.83%
40 | CC(C)c1cn(CC[C@@H]2CC[C@@H](NC(=O)C3CC3)[C@H](CO)O2)nn1 | 7.45%
41 | O=C(C[C@H]1C[C@H]2c3cc(NS(=O)(=O)c4ccc(F)cc4)ccc3O[C@H]2[C@H](CO)O1)NCc1cc(F)ccc1F | -74.8% [at 12.3 µM]
42 | CC(C)(C)NC(=O)C(CCc1ccccc1)n1c(=O)c(-c2ccccc2)nc2ccccc21 (stereo not drawn) | 20.1% [at 12.3 µM]
43 | CC(C)OC(=O)c1sc2nc3c(cc2c1N)C(=O)CCC3 | -187% [at 12.3 µM]
44 | CC(C)NC(=O)Nc1ccc2c(c1)CC(=O)N([C@H](C)CO)C[C@@H](C)[C@H](CN(C)S(=O)(=O)c1ccccc1)O2 | 2.93%
45 | Cc1cc(C(=O)N2CCC(C(=O)O)CC2)c(C(F)(F)F)o1 | 87.5% [at 12.3 µM] (active)
46 | COc1ccc2c3c([nH]c2c1)[C@@H](CO)N(C(C)=O)CC31CN(C(=O)Nc2ccc(F)cc2)C1 | 31%

Row | SMILES | inhibition
47 | Cc1sc2nc(SCCO)n(-c3ccccc3)c(=O)c2c1C | 14.7% [at 12.3 µM]
48 | CCOC(=O)C1CCCN(C(=O)c2cc(-c3cccs3)oc2C)CC1 (stereo not drawn) | 29.9% [at 12.3 µM]
49 | CCOc1cc(/C=N/NC(=O)OC)ccc1OCCSc1ccc(Cl)cc1 | 4.12% [at 12.3 µM]
50 | CN1C(=O)c2cc(NC(=O)c3cccs3)ccc2OC[C@H]2O[C@@H](CC(=O)NCC3CC3)CC[C@@H]21 | 3.56%
51 | CCN1C(=O)[C@H]2[C@@H](c3ccc(C(F)(F)F)cc3)N[C@]3(CCCN(Cc4ccc(Br)cc4)C3=O)[C@H]2C1=O | -31.5% [at 12.3 µM]
52 | CCCN(C)C[C@H]1Oc2ncc(-c3ccccc3OC)cc2C(=O)N([C@H](C)CO)C[C@@H]1C | 16.3%
53 | CCN1C[C@@H]2[C@@H]3C(=O)N(Cc4ccccc4)C(=O)[C@@H]3[C@](C)(C1=O)N2C(=O)c1ccc(C(C)(C)C)cc1 | -9.05% [at 12.3 µM]
54 | CCCNC(=O)Nc1ccc2c(c1)C(=O)N(C)C[C@H](OC)[C@@H](C)CN(C)[C@@H](C)CO2 | 18.7%
55 | COc1ccc2c3c(n(C)c2c1)[C@H](CO)N(C(=O)NC(C)C)CC31CCN(C(=O)NC(C)C)CC1 | 25.2%
56 | COC(=O)[C@@]1(C)[C@H]2C(=O)N(Cc3ccccc3)C(=O)[C@H]2[C@H]2CN=C(SCC3CC3)N21 | 84% [at 12.3 µM] (active)
57 | O=C1NC(c2ccccc2)Oc2ccccc21 (stereo not drawn) | -8.85% [at 12.3 µM]
58 | CC(C)NC(=O)Nc1ccc2c(c1)C(=O)N([C@@H](C)CO)C[C@H](C)[C@H](CN(C)S(=O)(=O)c1cccs1)O2 | -7.33%
59 | CCCCCCCCn1c2c(c(=N)c3c1CCC3)CCCC2 | 64.5% [at 12.3 µM] (active)
60 | C[C@@H]1CN([C@@H](C)CO)C(=O)Cc2cc(NS(C)(=O)=O)ccc2O[C@H]1CN(C)S(=O)(=O)c1ccc(F)cc1 | -0.637%
61 | CN(C)C(=O)c1cccc(-c2cnc3sc(NCc4ccc5c(c4)OCO5)nn23)c1 | 68.4% [at 12.3 µM] (active)
62 | O=C(O)C1CCN(C(=O)c2cc(F)cc3c2OCOC3)CC1 | -1.42% [at 12.3 µM]
63 | COCC(=O)N(C)C[C@H]1Oc2ncc(-c3ccc(C)cc3)cc2C(=O)N([C@@H](C)CO)C[C@@H]1C | -0.608%
64 | N#C[C@@H]1[C@@H](c2ccc(-c3ccccc3F)cc2)[C@@H](CO)N1C(=O)c1ccccn1 | 16.4%
65 | CN1CCN(C(=O)C[C@H]2C[C@@H]3c4cc(NC(=O)NC5CCCC5)ccc4O[C@@H]3[C@@H](CO)O2)CC1 | -8.97%
66 | CC(=O)N[C@H]1CC[C@H](CCNC(=O)C2CC2)O[C@H]1CO | -15.4%
67 | CCCOc1ccc(N2C(=O)CC(N(CCc3ccc(S(N)(=O)=O)cc3)C(C)=O)C2=O)cc1 (stereo not drawn) | 19.9% [at 12.3 µM]
68 | O=C(CCS(=O)(=O)c1ccccc1)Nc1nc2c(s1)CCCC2 | 60.1% [at 12.3 µM] (active)
